SMILES strings stand for the structures. The panel holds about 79,000 compounds, 15% with a hit somewhere; the sample as a whole holds those more often. Values without a mark were called inactive. Calls of active or inactive are those of the source. Rule as the data show it: active = growth inhibition above about 70%; inactive = the rest.

A short description of assay [1]: NCI Yeast Anticancer Drug Screen. Data for the rad50 strain (AID 155).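 Also: 0% = growth of vehicle-only cultures of the same strain.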 The note with it: S. cerevisiae rad50 strain growth inhibition, stronger effect = higher value. Put shortly:
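Inhibition values express reduced yeast growth in compound-treated cultures relative to vehicle-treated controls.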

The nature of assay [2]: NCI Yeast Anticancer Drug Screen. Data for the mec2-1 strain (AID 157). The settings on record: S. cerevisiae mec2-1 strain, stronger effect = higher value. The method in brief: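 Yeast mec2-1 mutant treated with compound. Readout: growth inhibition vs vehicle controls.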
Assay [3] can be described thus: NCI Yeast Anticancer Drug Screen. Data for the sgs1 mgt1 strain (AID 161).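 Also: 0% = growth of cultures given vehicle only.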 The settings on record: S. cerevisiae sgs1 mgt1 strain, stronger effect = higher value. The method in brief: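 Inhibition of yeast growth, normalised to vehicle-treated controls, is reported for a strain bearing genetic alterations in DNA damage repair.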
A short description of assay [4]: NCI Yeast Anticancer Drug Screen. Data for the cln2 rad14 strain (AID 165).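 Also: 0% = growth equal to vehicle treated cultures.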 The settings on record: S. cerevisiae cln2 rad14 strain, stronger effect = higher value. The method in brief: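 cln2 rad14 yeast strain; compound exposure; growth inhibition read vs vehicle controls.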
Assay [5] is described as follows: NCI Yeast Anticancer Drug Screen. Data for the bub3 strain (AID 167). The note with it: S. cerevisiae bub3 mutant strain, stronger effect = higher value. The method in brief:
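Steps: expose the mutant yeast strain to compound; grow alongside vehicle-treated cultures; measure growth; express inhibition against the vehicle cultures.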

Assay [6] is described as follows: NCI Yeast Anticancer Drug Screen. Data for the mlh1 rad18 strain (AID 175). The settings on record: S. cerevisiae mlh1 rad18 strain growth inhibition, stronger effect = higher value. The method in brief: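 Yeast w/ defined DNA-repair lesions; compound exposure; growth vs vehicle controls → % inhibition.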
Setting [7] is: at 5.0 µM (retest, dose inferred, filed as 0.5).
Where [8] appears, read: at 50.0 µM (retest, dose inferred, filed as 5.0).

Take `CN(c1ccc(Cl)cc1)S(=O)(=O)c1cccc([N+](=O)[O-])c1`: the growth inhibition was -6% in assay [1] (setting [7]); 52% in assay [1] (setting [8]); 42.7% in assay [1] (at 50.0 µM); -13% in assay [2] (setting [7]); 71% (active) in assay [2] (setting [8]); 42.8% in assay [2] (at 50.0 µM). In addition, the growth inhibition in assay [3] (setting [7]) is -6%; in assay [3] (setting [8]), 62%; in assay [3] (at 50.0 µM), 70.8% (active); in assay [4] (setting [7]) it was 27%; in assay [4] (setting [8]), 48%; in assay [4] (at 50.0 µM) it was 48.4%. The growth inhibition was -28% in assay [5] (setting [7]); 90% (active) in assay [5] (setting [8]); 78% (active) in assay [5] (at 50.0 µM); -11% in assay [6] (setting [7]); 51% in assay [6] (setting [8]); 58.9% in assay [6] (at 50.0 µM).

`CCN(CC)CCCCCCNc1cc(C)cc2cccnc12`: the growth inhibition in assay [1] (setting [7]) was 7%; in assay [1] (setting [8]), 59%; in assay [1] (at 50.0 µM) it was 65.9%; in assay [2] (setting [7]) it was 7%; in assay [2] (setting [8]), 61%; in assay [2] (at 50.0 µM), 19.9%. The growth inhibition in assay [3] (setting [7]) is 20%; in assay [3] (setting [8]), 81% (active); in assay [3] (at 50.0 µM), 74% (active); in assay [4] (setting [7]) it was 9%; in assay [4] (setting [8]), 52%; in assay [4] (at 50.0 µM) it was 72.8% (active). Further, the growth inhibition in assay [5] (setting [7]) was 14%; in assay [5] (setting [8]) it was 76% (active); in assay [5] (at 50.0 µM), 18.9%; in assay [6] (setting [7]), 10%; in assay [6] (setting [8]), 74% (active); in assay [6] (at 50.0 µM) it was 59.6%.

Regarding `O=CC(=O)CC(O)CO` (stereo not given), the growth inhibition in assay [1] (setting [7]) is 0%; in assay [1] (setting [8]), 74% (active); in assay [1] (at 50.0 µM), 78.4% (active); in assay [2] (setting [7]), 5%; in assay [2] (setting [8]), 69%; in assay [2] (at 50.0 µM), 72.9% (active). Further, the growth inhibition in assay [3] (setting [7]) is 4%; in assay [3] (setting [8]), 81% (active); in assay [3] (at 50.0 µM) it was 67.6%; in assay [4] (setting [7]), 1%; in assay [4] (setting [8]), 94% (active); in assay [4] (at 50.0 µM), 89.3% (active). Besides, the growth inhibition in assay [5] (setting [7]) is 0%; in assay [5] (setting [8]) it was 87% (active); in assay [5] (at 50.0 µM) it was 98.7% (active); in assay [6] (setting [7]), -14%; in assay [6] (setting [8]), 67%; in assay [6] (at 50.0 µM), 76.3% (active).

As to `c1ccc(CN2CCC3(CC2)SSC2(CCN(Cc4ccccc4)CC2)S3)cc1`, the growth inhibition was 3% in assay [1] (setting [7]); 16% in assay [1] (setting [8]); 53.7% in assay [1] (at 50.0 µM); 2% in assay [2] (setting [7]); 23% in assay [2] (setting [8]); 23.4% in assay [2] (at 50.0 µM). In addition, the growth inhibition in assay [3] (setting [7]) was 22%; in assay [3] (setting [8]), 67%; in assay [3] (at 50.0 µM), 61.2%; in assay [4] (setting [7]), 4%; in assay [4] (setting [8]) it was 8%; in assay [4] (at 50.0 µM), 68.3%. The growth inhibition was 5% in assay [5] (setting [7]); 43% in assay [5] (setting [8]); 27.1% in assay [5] (at 50.0 µM); 6% in assay [6] (setting [7]); 32% in assay [6] (setting [8]); 52% in assay [6] (at 50.0 µM).

For the compound `O=C1CC(c2ccccc2Cl)C(c2ccccc2Cl)C1` (stereo not given), the growth inhibition in assay [1] (setting [7]) was -2%; in assay [1] (setting [8]), 97% (active); in assay [1] (at 50.0 µM), 97.5% (active); in assay [2] (setting [7]), -6%; in assay [2] (setting [8]) it was 98% (active); in assay [2] (at 50.0 µM), 96% (active). Also, the growth inhibition in assay [3] (setting [7]) is -7%; in assay [3] (setting [8]), 96% (active); in assay [3] (at 50.0 µM) it was 96.7% (active); in assay [4] (setting [7]), -2%; in assay [4] (setting [8]), 97% (active); in assay [4] (at 50.0 µM) it was 95.5% (active). Also, the growth inhibition in assay [5] (setting [7]) is 0%; in assay [5] (setting [8]), 97% (active); in assay [5] (at 50.0 µM) it was 97.2% (active); in assay [6] (setting [7]), -2%; in assay [6] (setting [8]), 96% (active); in assay [6] (at 50.0 µM), 97.2% (active).

With `COc1cccc2c1C(=O)c1c(O)c3c(c(O)c1C2=O)CC(O)(C(C)=O)CC3OC1CC(NCC2(O)OCC(O)C2O)C(O)C(C)O1` (stereo not given), the growth inhibition in assay [1] (setting [7]) is 50%; in assay [1] (setting [8]) it was 96% (active); in assay [1] (at 50.0 µM), 88.8% (active); in assay [2] (setting [7]) it was 34%; in assay [2] (setting [8]) it was 98% (active); in assay [2] (at 50.0 µM), 88.6% (active). Also, the growth inhibition in assay [3] (setting [7]) is 33%; in assay [3] (setting [8]), 98% (active); in assay [3] (at 50.0 µM), 86.8% (active); in assay [4] (setting [7]), 44%; in assay [4] (setting [8]), 97% (active); in assay [4] (at 50.0 µM), 87.4% (active). Also, the growth inhibition in assay [5] (setting [7]) was 34%; in assay [5] (setting [8]) it was 98% (active); in assay [5] (at 50.0 µM), 87.1% (active); in assay [6] (setting [7]), 40%; in assay [6] (setting [8]), 96% (active); in assay [6] (at 50.0 µM) it was 91% (active).

`CC(C)C[P+](c1ccccc1)(c1ccccc1)c1ccccc1`: the growth inhibition in assay [1] (setting [7]) is 0%; in assay [1] (setting [8]), 23%; in assay [1] (at 50.0 µM), 62.6%; in assay [2] (setting [7]) it was -3%; in assay [2] (setting [8]), 54%; in assay [2] (at 50.0 µM), 58.9%. Also, the growth inhibition in assay [3] (setting [7]) was -34%; in assay [3] (setting [8]), 9%; in assay [3] (at 50.0 µM), 50.6%; in assay [4] (setting [7]), -5%; in assay [4] (setting [8]), 10%; in assay [4] (at 50.0 µM), 49.5%. In addition, the growth inhibition is -7% in assay [5] (setting [7]); 24% in assay [5] (setting [8]); 54.2% in assay [5] (at 50.0 µM); 12% in assay [6] (setting [7]); 45% in assay [6] (setting [8]); 73.9% (active) in assay [6] (at 50.0 µM).

For the compound `O=Nc1c2n[nH]c1CCCCCCCCC2`, the growth inhibition was 24% in assay [1] (setting [7]); 99% (active) in assay [1] (setting [8]); 99.4% (active) in assay [1] (at 50.0 µM); 45% in assay [2] (setting [7]); 99% (active) in assay [2] (setting [8]); 99.4% (active) in assay [2] (at 50.0 µM). Moreover, the growth inhibition in assay [3] (setting [7]) was 56%; in assay [3] (setting [8]) it was 99% (active); in assay [3] (at 50.0 µM), 99.5% (active); in assay [4] (setting [7]) it was 23%; in assay [4] (setting [8]) it was 99% (active); in assay [4] (at 50.0 µM), 99.5% (active). In addition, the growth inhibition in assay [5] (setting [7]) is 37%; in assay [5] (setting [8]) it was 99% (active); in assay [5] (at 50.0 µM) it was 99.3% (active); in assay [6] (setting [7]) it was 75% (active); in assay [6] (setting [8]), 99% (active); in assay [6] (at 50.0 µM), 96.8% (active).

Turning to `CC(CCl)OC(=O)Nc1cccc(C(F)(F)F)c1` (stereo not given), the growth inhibition in assay [1] (setting [7]) is 55%; in assay [1] (setting [8]) it was 82% (active); in assay [1] (at 50.0 µM), 73.1% (active); in assay [2] (setting [7]), 40%; in assay [2] (setting [8]) it was 50%; in assay [2] (at 50.0 µM), 31.5%. Further, the growth inhibition is 42% in assay [3] (setting [7]); 70% (active) in assay [3] (setting [8]); 83% (active) in assay [3] (at 50.0 µM); 41% in assay [4] (setting [7]); 51% in assay [4] (setting [8]); 62% in assay [4] (at 50.0 µM). Also, the growth inhibition in assay [5] (setting [7]) was 37%; in assay [5] (setting [8]), 77% (active); in assay [5] (at 50.0 µM), 74.8% (active); in assay [6] (setting [7]), 55%; in assay [6] (setting [8]), 87% (active); in assay [6] (at 50.0 µM), 73% (active).

`COc1cc2c(c(C)c1O)[C@H]1COc3ccccc3[C@H]1O2`: the growth inhibition was -24% in assay [1] (setting [7]); -9% in assay [1] (setting [8]); 75.2% (active) in assay [1] (at 50.0 µM); -38% in assay [2] (setting [7]); -9% in assay [2] (setting [8]); 77.8% (active) in assay [2] (at 50.0 µM). For the same compound, the growth inhibition in assay [3] (setting [7]) is 17%; in assay [3] (setting [8]) it was 13%; in assay [3] (at 50.0 µM), 89.9% (active); in assay [4] (setting [7]) it was 10%; in assay [4] (setting [8]), 11%; in assay [4] (at 50.0 µM), 57%. Moreover, the growth inhibition in assay [5] (setting [7]) was 10%; in assay [5] (setting [8]) it was 61%; in assay [5] (at 50.0 µM), 83.9% (active); in assay [6] (setting [7]), -22%; in assay [6] (setting [8]), 10%; in assay [6] (at 50.0 µM), 65.5%.

For the origin of these results see PubChem BioAssay (NCI).
